SMILES strings stand for the structures. The panel holds about 83,000 compounds, 20% with a hit somewhere; the sample as a whole holds those more often.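 In brief: 96-well plates, 48 h treatment, single concentration, percent growth endpoint.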 Activity calls are given as the source filed them. Rule for the calls: active = growth percent below 10; inactive = the rest.

These results are taken from PubChem BioAssay (NCI).

One experiment has as its system MDA-MB-435 melanoma. Kind of experiment: NCI-60 one-dose screen, 48 h (100 = growth as untreated, 0 = no growth, -100 = all killed). The note with it: 10 µM unless noted.
Take `Cc1[nH]c(-c2cc(N)ccc2Cl)c2c1C(=O)CCCC2`: the growth is 15.5% (inactive).
Turning to `COc1ccc(/C=C\c2cc(OC)c(OC)c(OC)c2)cc1OC(=O)c1cccc(Cn2cc(CCOC(=O)[C@H](N)Cc3cn(C)c4ccccc34)nn2)c1`, the growth is -32.7% (active).
On the same count and under the same terms, in the case of `CC1CCNC(C)C1` (stereo not drawn) it was 107% (inactive); in that of `Clc1ccc2c(NCCNc3nc(N4CCOCC4)nc4ccccc34)ccnc2c1`, -8.79% (active); in that of `CNC(=O)c1cc(Oc2ccc(NC(=O)Nc3ccc(Cl)c(SC)c3)c(F)c2)ccn1`, 32.6% (inactive).
The same measure, in the same setting: in the case of `O=Nc1c(O)c(Cl)cc2ccccc12` it was 91.8% (inactive).
Still for that read-out and setting: under `COc1ccc(-c2nc3ccc(-c4nc5ccc(N6CCN(c7ccncc7)CC6)cc5[nH]4)cc3[nH]2)cc1OC` stands 31.4% (inactive).
As for `COc1cc(/C=C/c2cc(O)c3cc(C(C)=O)c(=O)oc3c2)cc2c1O[C@]1(C)CC[C@@H](O)C(C)(C)[C@H]1C2`, the growth was 21.2% (inactive).
As for `COc1ccc(/C=C/c2nc3ccccc3nc2/C=C/c2ccc(OC)cc2)cc1`, the growth is 88.4% (inactive).
As to `CN(C)CCCNc1c2ccccc2nc2ccccc12`, the growth was 96.1% (inactive).
Same read-out and setting: under `O=C(Nc1ccc(Cl)cc1)c1cc2cc(F)ccc2cc1O` stands 10.5% (inactive).
On the same count and under the same terms, in the case of `Cc1ccc(C2=NN3C(C2)c2cc(Br)ccc2OC32CCN(Cc3ccccc3)CC2)o1` (stereo not drawn) it was 94% (inactive); in that of `O=C(CCN1C(=O)/C(=C/c2ccc(Cl)cc2)SC1=S)NCCCN1CCOCC1`, 98.9% (inactive).
Take `C#CCOc1ccc2ncnc(N3CCN(C(=O)CCl)CC3)c2c1`: the growth was 86.6% [8.25 µM] (inactive).
On the same count and under the same terms, in the case of `Cc1ccc(C(SCC(N)C(=O)O)(c2ccccc2)c2ccc(C)cc2)cc1` (stereo not drawn) it was -23.5% (active); in that of `Cc1cc(Nc2ccc(C)c(Cl)c2)n2nc(C(F)(F)F)nc2n1`, 34.5% (inactive).
For the compound `COc1ccccc1NS(=O)(=O)c1ccc2oc(SC(C)C)nc2c1`, the growth was 88.2% (inactive).
Same read-out and setting: in the case of `CCN1CCN(c2nc(NCCCNc3ccnc4cc(Cl)ccc34)c3ccccc3n2)CC1` it was -81.7% (active); in that of `CCc1nnc(CNc2ccc(Cl)cc2)o1`, 101% (inactive).
Consider `CCOC(=O)c1c(C)oc2ncnc(N3CCN(C(=S)Nc4ccccc4)CC3)c12`, for which the growth was 102% (inactive).
On the same count and under the same terms, in the case of `C=C1c2nc3ccccc3n2C=C(c2cccc(Cl)c2)N1Cc1ccc(OC)cc1` it was -32.3% (active); in that of `COc1ccc(/C=C/C(=O)c2ccc(O)c(CN3CCN(c4cc5c(cc4F)c(=O)c(C(=O)O)cn5C4CC4)CC3)c2)cc1`, 28.3% (inactive).
Same read-out and setting: under `O=C1NC(=Nc2ccc(O)cc2)S/C1=C\c1cccc(Cl)c1` stands 2.14% (active); under `N#Cc1c(-c2ccc(Cl)cc2)nc(N/N=C/c2cccc(Br)c2)nc1N1CCOCC1`, 104% (inactive); under `COc1ccc(N=Nc2nccs2)c(O)c1`, 58.7% (inactive).
The same measure, in the same setting: under `O=C1/C(=C/C(Cl)=C/c2ccccc2)SC(=S)N1CCc1ccc(O)cc1` stands -30.7% (active); under `COc1cc(/C=C/C(=O)c2cccnc2Nc2ccc(F)cc2)cc(OC)c1OC`, 28.4% (inactive).
Turning to `O=C1Nc2ccc(Br)cc2C12Oc1ccccc1C1CC(c3ccc(F)cc3)=NN12` (stereo not drawn), the growth was 99.8% (inactive).
For the compound `CSc1nc(Nc2cccc(NC(=O)CCl)c2)c(C#N)c(-c2cccc([N+](=O)[O-])c2)n1`, the growth is 45.3% (inactive).
For the compound `c1csc(C2=NN3C(C2)c2ccccc2OC3c2ccncc2)c1` (stereo not drawn), the growth is 99.6% (inactive).
The same measure, in the same setting: in the case of `CCCn1c(=O)[nH]c(N)c([C@H]2c3ccccc3Oc3[nH]c(=O)n(CCC)c(=O)c32)c1=O` it was 84.4% (inactive).
On to `COc1cccc(-c2nc3sccn3c2-c2ccnc(NCCCNS(=O)(=O)c3cccc(F)c3)c2)c1`, for which the growth is 12.2% (inactive).
The same measure, in the same setting: under `CCCCC/C(C=C(C#N)C#N)=C/c1ccccc1` stands 27% (inactive).
As for `C=C(C)C1CC(O)C2(C)CCCC3C2C1CC(C)C3(C)CC/C(C)=C/C(O)C1CCC(=O)c2c(OC)cc(OC)cc21` (stereo not drawn), the growth is 41.7% (inactive).
Still for that read-out and setting: under `O=C1CC(=NCC(=O)n2c(-c3ccccc3)nc3ccccc32)NN1` stands 105% (inactive); under `Clc1ccc2c(NCCCNc3nc(-n4ccnc4)nc4ccccc34)ccnc2c1`, 92.6% (inactive); under `CN(CCCCCl)P(=O)(OCc1ccc([N+](=O)[O-])o1)C(F)(F)c1ccc(CC(=O)NC[C@@H](O)/C=C\[C@@H](O)[C@H](CO)Cc2ccccc2)cc1` (stereo partly drawn), 65.4% (inactive).
On to `O=C1Nc2c(ccc(Cl)c2Cl)/C1=C\c1ccc(C(F)(F)F)cc1`, for which the growth is 95.4% (inactive).
On to `O=C1CSC(=S)N1CCc1ccc(O)cc1`, for which the growth was 65.8% (inactive).

The subject of another experiment is SW-620 colon. Described as above. As to conditions: 10 µM unless noted.
For the compound `Cc1[nH]c(-c2cc(N)ccc2Cl)c2c1C(=O)CCCC2`, the growth was 64.6% (inactive).
Same read-out and setting: in the case of `COc1ccc(/C=C\c2cc(OC)c(OC)c(OC)c2)cc1OC(=O)c1cccc(Cn2cc(CCOC(=O)[C@H](N)Cc3cn(C)c4ccccc34)nn2)c1` it was 28.6% (inactive); in that of `CC1CCNC(C)C1` (stereo not drawn), 100% (inactive); in that of `Clc1ccc2c(NCCNc3nc(N4CCOCC4)nc4ccccc34)ccnc2c1`, 11.2% (inactive).
With `CNC(=O)c1cc(Oc2ccc(NC(=O)Nc3ccc(Cl)c(SC)c3)c(F)c2)ccn1`, the growth is 67.5% (inactive).
With `O=Nc1c(O)c(Cl)cc2ccccc12`, the growth is 46.2% (inactive).
Same read-out and setting: in the case of `COc1ccc(-c2nc3ccc(-c4nc5ccc(N6CCN(c7ccncc7)CC6)cc5[nH]4)cc3[nH]2)cc1OC` it was 35.6% (inactive); in that of `COc1cc(/C=C/c2cc(O)c3cc(C(C)=O)c(=O)oc3c2)cc2c1O[C@]1(C)CC[C@@H](O)C(C)(C)[C@H]1C2`, 28.4% (inactive); in that of `COc1ccc(/C=C/c2nc3ccccc3nc2/C=C/c2ccc(OC)cc2)cc1`, 92.6% (inactive).
On to `CN(C)CCCNc1c2ccccc2nc2ccccc12`, for which the growth was 103% (inactive).
On the same count and under the same terms, under `O=C(Nc1ccc(Cl)cc1)c1cc2cc(F)ccc2cc1O` stands 15.5% (inactive); under `Cc1ccc(C2=NN3C(C2)c2cc(Br)ccc2OC32CCN(Cc3ccccc3)CC2)o1` (stereo not drawn), 97.2% (inactive).
On the same count and under the same terms, under `O=C(CCN1C(=O)/C(=C/c2ccc(Cl)cc2)SC1=S)NCCCN1CCOCC1` stands 100% (inactive).
Same read-out and setting: under `C#CCOc1ccc2ncnc(N3CCN(C(=O)CCl)CC3)c2c1` stands 47.1% [8.25 µM] (inactive).
For `Cc1ccc(C(SCC(N)C(=O)O)(c2ccccc2)c2ccc(C)cc2)cc1` (stereo not drawn), the growth was 15.9% (inactive).
Regarding `Cc1cc(Nc2ccc(C)c(Cl)c2)n2nc(C(F)(F)F)nc2n1`, the growth was 40.6% (inactive).
Turning to `COc1ccccc1NS(=O)(=O)c1ccc2oc(SC(C)C)nc2c1`, the growth is 102% (inactive).
As to `CCN1CCN(c2nc(NCCCNc3ccnc4cc(Cl)ccc34)c3ccccc3n2)CC1`, the growth was 9.73% (active).
Regarding `CCc1nnc(CNc2ccc(Cl)cc2)o1`, the growth is 97.7% (inactive).
Turning to `CCOC(=O)c1c(C)oc2ncnc(N3CCN(C(=S)Nc4ccccc4)CC3)c12`, the growth was 90.5% (inactive).
The same measure, in the same setting: in the case of `C=C1c2nc3ccccc3n2C=C(c2cccc(Cl)c2)N1Cc1ccc(OC)cc1` it was 20.6% (inactive); in that of `COc1ccc(/C=C/C(=O)c2ccc(O)c(CN3CCN(c4cc5c(cc4F)c(=O)c(C(=O)O)cn5C4CC4)CC3)c2)cc1`, 17.5% (inactive); in that of `O=C1NC(=Nc2ccc(O)cc2)S/C1=C\c1cccc(Cl)c1`, 30.7% (inactive).
Still for that read-out and setting: in the case of `N#Cc1c(-c2ccc(Cl)cc2)nc(N/N=C/c2cccc(Br)c2)nc1N1CCOCC1` it was 31.5% (inactive); in that of `COc1ccc(N=Nc2nccs2)c(O)c1`, 34.4% (inactive).
Same read-out and setting: in the case of `O=C1/C(=C/C(Cl)=C/c2ccccc2)SC(=S)N1CCc1ccc(O)cc1` it was 4.79% (active); in that of `COc1cc(/C=C/C(=O)c2cccnc2Nc2ccc(F)cc2)cc(OC)c1OC`, 21.6% (inactive).
Take `O=C1Nc2ccc(Br)cc2C12Oc1ccccc1C1CC(c3ccc(F)cc3)=NN12` (stereo not drawn): the growth was 99% (inactive).
Same read-out and setting: in the case of `CSc1nc(Nc2cccc(NC(=O)CCl)c2)c(C#N)c(-c2cccc([N+](=O)[O-])c2)n1` it was 7.84% (active).
In the case of `c1csc(C2=NN3C(C2)c2ccccc2OC3c2ccncc2)c1` (stereo not drawn), the growth was 103% (inactive).
Still for that read-out and setting: in the case of `CCCn1c(=O)[nH]c(N)c([C@H]2c3ccccc3Oc3[nH]c(=O)n(CCC)c(=O)c32)c1=O` it was 61.2% (inactive); in that of `COc1cccc(-c2nc3sccn3c2-c2ccnc(NCCCNS(=O)(=O)c3cccc(F)c3)c2)c1`, 50% (inactive).
Consider `CCCCC/C(C=C(C#N)C#N)=C/c1ccccc1`, for which the growth was 59.2% (inactive).
For `C=C(C)C1CC(O)C2(C)CCCC3C2C1CC(C)C3(C)CC/C(C)=C/C(O)C1CCC(=O)c2c(OC)cc(OC)cc21` (stereo not drawn), the growth was 47.1% (inactive).
Same read-out and setting: under `O=C1CC(=NCC(=O)n2c(-c3ccccc3)nc3ccccc32)NN1` stands 100% (inactive); under `Clc1ccc2c(NCCCNc3nc(-n4ccnc4)nc4ccccc34)ccnc2c1`, 89.8% (inactive); under `CN(CCCCCl)P(=O)(OCc1ccc([N+](=O)[O-])o1)C(F)(F)c1ccc(CC(=O)NC[C@@H](O)/C=C\[C@@H](O)[C@H](CO)Cc2ccccc2)cc1` (stereo partly drawn), 87.7% (inactive).
Same read-out and setting: in the case of `O=C1Nc2c(ccc(Cl)c2Cl)/C1=C\c1ccc(C(F)(F)F)cc1` it was 67.1% (inactive); in that of `O=C1CSC(=S)N1CCc1ccc(O)cc1`, 53.8% (inactive).
